Assay outcomes (PubChem)
ELG1 repair inh = inhibitors of ELG1-dependent DNA repair in HEK293T cells; HEK293T ELG1-luciferase reporter, luminescence, 16 h; DNA damage induced by 5-fluorouridine; Potency, µM (doses to about 46.1 µM), hits mostly inhibitors; 330,000 compounds, 2.3% hits; AID 504467; note: nearly all actives have a fitted effect of over 55% in size
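HEK293T cells expressing luciferase-tagged ELG1 (2,000/well) received 5-Fluorouridine plus compound or DMSO for 16 hr at 37 °C. Luciferase was read by ONE-Glo luminescence after 30 min at room temperature.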
SW480 rereplic = inducers of DNA re-replication in SW480 colon cancer cells; SW480 DNA re-replication, Hoechst DNA content imaging, 48 h; Potency, µM (series often up to 46.1 µM), usual class: activators; 340,000 compounds, 1.8% hits; AID 624297; note: nearly all actives have a fitted effect of over 55% in size
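Cells (250 per well) received 23 nL compound or DMSO by pin tool and were kept 48 hr at 37 C, 5% CO2. Nuclei were then stained with Hoechst for 40 min and scanned for DNA content.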
KB-3-1 cytotox = KB-3-1 parental cell cytotoxicity | KB-3-1 viability, CellTiter-Glo ATP luminescence, 72 h | 400,000 compounds, 1.4% hits | AID 1347075 | Potency, µM (doses to about 46.1 µM), actives largely listed as cytotoxic; note: nearly all actives have a fitted effect of over 60% in size
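Parental KB-3-1 viability, qHTS format: 72 h compound exposure, 37 °C; CellTiter-Glo; media-only wells and DMSO plates as controls; concentration-effect fits on corrected data.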
MCF10A rerep = DNA re-replication induction in MCF 10a cells; MCF 10A DNA re-replication, Hoechst nuclear intensity, 48 h; Potency, µM (top dose mostly 46.1 µM), actives largely listed as activators; 350,000 compounds, 2.9% hits; note: nearly all actives have a fitted effect of over 50% in size
KB-V1 MDR tox = kills drug-selected multidrug resistant KB-V1 cells. AID 1347076. Potency, µM (titrated, usually from 46.1 µM), most hits filed as cytotoxic. 400,000 compounds, 3.4% hits. KB-V1 MDR cells viability, CellTiter-Glo, 72 h; note: nearly all actives have a fitted effect of over 60% in size
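Cytotoxicity toward P-gp-expressing KB-V1 cells was determined as loss of CellTiter-Glo luminescence after 72 h at 37 degrees C. Compounds were tested in quantitative HTS format across a concentration range, with curves fitted to normalized data.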
Hits are given with their value; i = inactive; ? = inconclusive; nt = no result given; [ ] = another dose, or the depositor's remark. The list is not random: actives were taken first. Their share in the collection is about 8.1%. Calls come from the whole dose curve; as a rule, active = well fitted curve in the direction sought with a large enough effect; inconclusive = small, poorly fitted or top-dose-only effect, or another doubt; inactive = no such curve, though single readings can be large; an effect the other way counts as inactive or inconclusive.

SMILES	ELG1 repair inh	SW480 rereplic	KB-3-1 cytotox	MCF10A rerep	KB-V1 MDR tox
CC(C)(C)[C@H]1COC(=O)[C@@H](Cc2ccc(F)cc2)CC/C=C/C[C@@H](CC(=O)N[C@@H](CO)Cc2ccccc2)C(=O)N1	26µM	?	i	i	i
CCOC(=O)c1ccc(N2C(=O)c3n[nH]c(-c4ccco4)c3C2c2cccc([N+](=O)[O-])c2)cc1 (stereo unspecified)	18.4µM	i	?	?	18.4µM
COc1ccc(C(=O)Cn2c(C(C)=O)nc3ccccc32)cc1	nt	i	?	i	3.3µM
Oc1ccc(Cl)cc1-c1cc(-c2cccc(Br)c2)n[nH]1	?	i	?	?	21µM
CCOC(=O)N1CCc2c(sc(NC(=O)CN3CCOCC3)c2C#N)C1	?	i	i	?	?
COc1ccccc1-c1nnc(SCC(=O)Nc2ccc(Cl)cc2Cl)o1	i	i	i	i	i
CC(=O)N/C(=C\c1ccccc1)C(=O)OCc1cccc(S(=O)(=O)N(C)C)c1	7.3µM	i	i	i	i
Cc1cccc(C)c1N1CCN(C(c2cc3ccccc3o2)c2nnnn2C(C)(C)C)CC1 (stereo unspecified)	nt	nt	5.8µM	nt	2.59µM
O=C1NC(=S)N/C1=C/c1cccc([N+](=O)[O-])c1O	i	i	?	i	i
S=C(Nc1ccccc1Oc1ccccc1)Nc1cccc(Cl)c1Cl	i	i	23µM	?	21µM
Cc1ccccc1Nc1nc(N)nc(CCl)n1	?	?	?	?	i
O=C(Nc1nc2ccccc2n1Cc1ccc(Cl)cc1)c1ccco1	?	i	i	?	i
Cc1cccc(CN2C(=O)[C@@H]3Cc4c([nH]c5ccccc45)C(C)(C)N3C2=O)c1	nt	i	?	?	?
O=CNCCCc1nc2ccccc2n1Cc1cccc2ccccc12	i	i	i	i	i
O=C(c1ccc(S(=O)(=O)N2CCOCC2)cc1)N1CCN(c2cccc(Cl)c2)CC1	?	i	i	i	15µM
COc1ccc(N2CCN(C(=O)c3cc(N4C(=O)C5C6CCC(C6)C5C4=O)ccc3Cl)CC2)cc1 (stereo unspecified)	?	i	?	i	4.61µM
CC(=O)N1N=C(c2ccc(C(C)(C)C)cc2)OC1(C)C	i	?	i	?	i
C/C=C/C=C/C(=O)N1CC[C@]23c4ccccc4N[C@H]4N(C)c5cccc6c5[C@]42CCN([C@H]6C2OC2(C)C)[C@H]13 (stereo partly specified)	i	i	?	i	i
COc1cccc(/C=C2\SC(=S)N(N3C(=O)CCCC3=O)C2=O)c1	?	i	i	?	i
COC(=O)Nc1sc2c(c1C(=O)NC1CC1)CCCCCC2	i	i	i	?	23µM
Cc1n[nH]c(C)c1CCCOc1ccccc1	i	i	i	i	i
CCOC(=O)c1cnc(Nc2nc3ccccc3o2)nc1C	?	?	11µM	i	i
CC1CC(C)CN(C(=O)/C(=C\c2ccccc2)c2ccccc2)C1 (stereo unspecified)	i	i	?	21µM	8.2µM
CCCCCCSc1cc(-c2nc3ccc(Cl)cn3c2NCCCC)ccc1OC	i	i[9.22 µM]	i	i	?
CCOc1ccc(C(=O)N(CN2CCCC2=O)c2ccc(C)cc2)cc1	?	i	i	i	4.6µM
SMILES	ELG1 repair inh	SW480 rereplic	KB-3-1 cytotox	MCF10A rerep	KB-V1 MDR tox
COc1ccc(S(=O)(=O)N2CCCCC2)cc1C(=O)N1CCCC1	i	i	i	i	i
CC(=O)c1ccc(S(=O)(=O)N2CCN(C(=O)c3ccc(-n4cncn4)c([N+](=O)[O-])c3)CC2)cc1	i	i	?	i	i
CNc1csc(C)c(C)c1=O	i	i	i	i	i
COc1cc(C2C(C#N)=C(N)Oc3c2ccc2ccccc32)ccc1OCC(=O)Nc1cccc(C)c1 (stereo unspecified)	9.2µM	i	?	i	?
COc1ccc(S(=O)(=O)N(CC(=O)O)c2ccccn2)cc1	i	i	i	i	i
N#Cc1nc(Nc2cc(F)cc(F)c2)c2ncn(CCO)c2n1	nt	nt	15µM	nt	?
Cc1c(Cl)ccc2sc(NC(=O)c3ccco3)nc12	?	i	i	i	i
COc1cc(/C=C(/NC(=O)c2ccccc2)C(=O)Nc2ccccc2)c([N+](=O)[O-])cc1OC	i	i	i	i	16µM
COc1ccc(N(C(=O)Cn2nnc(-c3ccc(F)cc3)n2)C(C)C(=O)NC2CCCC2)cc1 (stereo unspecified)	?	?	i	i	i
CCOc1ccc(Cc2c(Cl)nc(SC)nc2N(C)C)cc1	i	?	11.6µM	9.2µM	11.6µM
COc1ccc(CC(=O)N2CCC(Nc3nc4ccccc4n3Cc3ccc(F)cc3)CC2)cc1	20.6µM	i[9.22 µM]	i	i	?
CC(C)c1nnc(NC(=O)Cc2ccccc2[N+](=O)[O-])s1	?	i	i	?	23µM
COc1ccc(N/C(N)=N/c2nc(C)c(Cc3ccccc3)c(=O)[nH]2)cc1	i	i	i	i	i
CC1CCN(c2ccccc2NC(=S)NC(=O)c2ccco2)CC1	nt	i	i	18µM	18µM
O=C(O)CNc1ccccc1C(=O)O	20.6µM	?	i	i	i
COc1ccc2cc(C(=O)C3CCCN(C(=O)c4ccnn4C)C3)ccc2c1 (stereo unspecified)	i	?	i	?	16µM
COC(=O)c1cc(Cl)c(NC(=O)C(C)C)cc1OC	i	i	i	i	i
COc1ccc(CCNc2nc(-c3sc(C)nc3C)cs2)cc1OC	18µM	i	?	?	i
CC(=O)Nc1nc2ccccc2[nH]1	i	i	i	i	i
CCOC(=O)c1cc2c(=O)n3cccc(C)c3nc2n(Cc2ccco2)c1=NC(=O)c1cccnc1	i	?	i	i	i
COc1cccc(-c2noc(C3CCCN(C(=O)CC(C)(C)C)C3)n2)c1 (stereo unspecified)	i	i	i	0.461µM	i
COc1ccc(-n2nc(C(=O)NCC(=O)NCc3ccco3)c3ccccc3c2=O)cc1Cl	?	i	i	?	5.8µM
CCCCCCc1cc2cc(S(=O)(=O)c3ccc(C)cc3)c(=O)oc2cc1O	i	18µM	i	?	i
Cc1ccc(Cl)cc1N1CCN(C(=O)CCCn2c(=O)c3cccn3c3cccnc32)CC1	?	?	i	16µM	?
COC(=O)c1c(N2C(=O)[C@H]3[C@@H](C2=O)[C@]2(C(=O)Nc4ccc(C)cc42)N2CCC[C@@H]32)sc(C)c1C	8.2µM	nt	nt	nt	nt
Clc1ccsc1-c1csc(-c2cccnc2)n1	?	?	21µM	i	?
COc1ccc(/C=C2\CCC/C(=C\c3ccc(OC)c(OC)c3OC)C2=O)c(OC)c1OC	23µM	i	i	i	i
CC(=O)Nc1ccc(NC(=O)C(C)OC(=O)c2cccc(S(=O)(=O)N3CCCC3)c2)cc1 (stereo unspecified)	i	i	i	i	i
O=C(c1ccc(COc2ccc(Cl)cc2)o1)N1CCN(Cc2ccc3c(c2)OCO3)CC1	i	i	i	?	10µM
CCCCn1c(N)c(N(CC(C)C)C(=O)c2ccc(-c3ccc(Cl)cc3)o2)c(=O)[nH]c1=O	15µM	i	?	23µM	?
